Laboratory results as given in PubChem BioAssay (NCI).
About 83,000 compounds went through this panel and 20% of them were active in at least one assay; those are over-represented in the sample as a whole.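 Treatment: one concentration, 48 hours, 96-well format. Scoring: percent growth, with anything below 10 considered active.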 Calls of active or inactive are those of the source.

Legend:
Test in all cases: NCI-60 one-dose screen, 48 h (100 = growth as untreated, 0 = no growth, -100 = all killed)
SK-MEL-2 melanoma = settings: 10 µM unless noted
EKVX NSCLC = settings: 10 µM
SN12C renal = settings: 10 µM unless noted
UO-31 renal = settings: 10 µM unless noted
TK-10 renal = settings: 10 µM unless noted
ACHN renal = settings: 10 µM unless noted
CAKI-1 renal = settings: 10 µM unless noted
A498 renal = settings: 10 µM unless noted
CCRF-CEM leukemia = settings: 10 µM
MOLT-4 leukemia = settings: 10 µM unless noted

Measured: growth

CCCCCCCCCCCCc1ccc([N+](CC)(CC)CC)cc1
inactive: SK-MEL-2 melanoma 42.7% | EKVX NSCLC 41% | SN12C renal 33.5% | UO-31 renal 78.7% | TK-10 renal 67.1% | ACHN renal 85% | CAKI-1 renal 88.7% | A498 renal 60% | CCRF-CEM leukemia 33% | MOLT-4 leukemia 51.9%

O=C1C(Cl)=C(Nc2ccc(Nc3ccccc3)c(NC3=C(Cl)C(=O)c4ccccc4C3=O)c2)C(=O)c2ccccc21
inactive: SK-MEL-2 melanoma 106% | EKVX NSCLC 65.8% | SN12C renal 85% | UO-31 renal 57.3% | TK-10 renal 27.8% | ACHN renal 34.4% | CAKI-1 renal 45.3% | A498 renal 53% | CCRF-CEM leukemia 37.9% | MOLT-4 leukemia 37.3%

CC1(C)Oc2cc3oc(=O)ccc3cc2C[C@@H]1OCCOS(=O)(=O)c1ccc(C#N)cc1
inactive: SK-MEL-2 melanoma 102% | EKVX NSCLC 107% | SN12C renal 91.5% | UO-31 renal 83.5% | TK-10 renal 101% | ACHN renal 95.2% | CAKI-1 renal 86.3% | A498 renal 79.6% | CCRF-CEM leukemia 98.6% | MOLT-4 leukemia 92%

CCC(C)C1NC(=O)C(CCCCN)NC(=O)C(CCCCN)NC(=O)C(CC(C)C)NC(=O)C(CCCCN)NC(=O)C(C(C)CC)NC(=O)C(C(C)C)NC(=O)C(C(C)CC)NC(=O)C(CCCCN)NC(=O)C(CCCCN)NC(=O)C(C)NC(=O)C(CCCCN)NC(=O)C(CC(C)C)NC1=O (centres undefined)
active: ACHN renal 3.79% | CAKI-1 renal 6.74%
inactive: SK-MEL-2 melanoma 28.6% | EKVX NSCLC 13.5% | SN12C renal 12.3% | UO-31 renal 14.6% | TK-10 renal 19.5% | A498 renal 21.8% | CCRF-CEM leukemia 22%

COC(=O)C1CC(=O)N(C(=O)Nc2ccc(Cl)cc2Cl)C1 (centres undefined)
inactive: SK-MEL-2 melanoma 108% | EKVX NSCLC 96.5% | SN12C renal 101% | UO-31 renal 84.1% | TK-10 renal 112% | ACHN renal 99.9% | CAKI-1 renal 95.6% | A498 renal 115% | CCRF-CEM leukemia 103% | MOLT-4 leukemia 95%

Cc1c(C(N)=O)sc2c1c(=O)n(Cc1ccccc1)c1nnc(S(C)(=O)=O)n21
inactive: SK-MEL-2 melanoma 80.6% | EKVX NSCLC 98% | SN12C renal 80.3% | UO-31 renal 85.6% | TK-10 renal 93.1% | ACHN renal 100% | CAKI-1 renal 86.5% | A498 renal 95.5%

COc1cc(NC(=O)CSc2nc3ccc(Cl)cc3c(=O)n2-c2ccc(F)cc2)cc(OC)c1OC
inactive: SK-MEL-2 melanoma 92.6% | EKVX NSCLC 67.8% | SN12C renal 78.7% | UO-31 renal 40.6% | TK-10 renal 97.8% | ACHN renal 85.6% | CAKI-1 renal 71.5% | A498 renal 34.8% | CCRF-CEM leukemia 94% | MOLT-4 leukemia 61.8%

COc1cc(CCNc2cnc3cc(N)cc(N)c3n2)cc(OC)c1
active: CCRF-CEM leukemia -52.5% | MOLT-4 leukemia 5.61%
inactive: SK-MEL-2 melanoma 104% | EKVX NSCLC 123% | SN12C renal 107% | UO-31 renal 90.9% | TK-10 renal 116% | ACHN renal 106% | CAKI-1 renal 129% | A498 renal 107%

C=C1CCC2C3(C)COC(c4ccccc4)OC3CCC2(C)C1C/C=C1/C(=O)OCC1O (centres undefined)
inactive: SK-MEL-2 melanoma 66.7% | EKVX NSCLC 104% | SN12C renal 66.7% | UO-31 renal 42.9% | TK-10 renal 105% | ACHN renal 86.7% | CAKI-1 renal 133%

CCS(=O)(=O)OCCO[C@H]1Cc2cc3ccc(=O)oc3cc2OC1(C)C
inactive: SK-MEL-2 melanoma 96.8% | EKVX NSCLC 107% | SN12C renal 107% | UO-31 renal 86.9% | TK-10 renal 102% | ACHN renal 107% | CAKI-1 renal 95% | A498 renal 102% | CCRF-CEM leukemia 115% | MOLT-4 leukemia 107%

COC1NC(Cl)=C(C#N)C(C#N)(C#N)C1(C)C (centres undefined)
inactive: SK-MEL-2 melanoma 99.1% | EKVX NSCLC 86.4% | SN12C renal 104% | UO-31 renal 85.5% | TK-10 renal 113% | ACHN renal 105% | CAKI-1 renal 104% | A498 renal 110% | CCRF-CEM leukemia 109% | MOLT-4 leukemia 89.2%

CCOc1ccc(/C=N/NC(=O)c2cccc3ccccc23)cc1OCC
inactive: SK-MEL-2 melanoma 106% | EKVX NSCLC 99.1% | SN12C renal 96.1% | UO-31 renal 81.6% | TK-10 renal 111% | ACHN renal 102% | CAKI-1 renal 99.3% | A498 renal 78.1% | CCRF-CEM leukemia 84.1% | MOLT-4 leukemia 88.3%

C#CCCCCCCC[C@@H]1OC(=O)[C@H]([C@@H](C)CC)NC(=O)[C@H]([C@@H](C)CC)NC(=O)CC(=O)[C@@H]1C
inactive: SK-MEL-2 melanoma 106% | EKVX NSCLC 97.8% | SN12C renal 98.5% | UO-31 renal 67.3% | TK-10 renal 117% | ACHN renal 94% | CAKI-1 renal 71.4% | A498 renal 92.7% | CCRF-CEM leukemia 89.8% | MOLT-4 leukemia 80.3%

Nc1nc2c(c3cnccc13)C(c1ccc(Cl)c(Cl)c1)Cc1cnccc1-2 (centres undefined)
active: SK-MEL-2 melanoma -36.3% | EKVX NSCLC 5.75% | SN12C renal 2.42% | UO-31 renal -39.9% | TK-10 renal -40% | ACHN renal -67.1% | CAKI-1 renal 4.1% | A498 renal -45.6% | CCRF-CEM leukemia 3.33% | MOLT-4 leukemia 2.48%

O=C(O)CC1Cc2ccccc2C1C(=O)O (centres undefined)
inactive: SK-MEL-2 melanoma 101% | EKVX NSCLC 105% | SN12C renal 95.2% | UO-31 renal 79.6% | TK-10 renal 96.5% | ACHN renal 109% | CAKI-1 renal 104% | A498 renal 90.3% | CCRF-CEM leukemia 85.7% | MOLT-4 leukemia 82.3%

C/C(CCC(=O)O)=N/Nc1ccc([N+](=O)[O-])cc1
inactive: SK-MEL-2 melanoma 26.9% | EKVX NSCLC 63.1% | SN12C renal 77.1% | UO-31 renal 39% | TK-10 renal 88.1% | ACHN renal 36.3% | CAKI-1 renal 25.7% | A498 renal 75.8% | CCRF-CEM leukemia 18.2% | MOLT-4 leukemia 37.3%

CC/C(=N\Nc1nc2ccccc2n1C)c1ccccn1
inactive: SK-MEL-2 melanoma 37.6% | SN12C renal 13.6% | TK-10 renal 33.5%
active: EKVX NSCLC 6.6% | UO-31 renal -10.3% | ACHN renal 0.59% | CAKI-1 renal 2.28% | A498 renal -20.7% | CCRF-CEM leukemia 7.72% | MOLT-4 leukemia 1.52%

O=C1C(=O)c2ccccc2C(O)=C1CCCc1ccc(C2CCCC2)cc1
inactive: SK-MEL-2 melanoma 33.2% | EKVX NSCLC 27% | SN12C renal 49.5% | UO-31 renal 45.8% | TK-10 renal 36.7% | ACHN renal 30.8% | CAKI-1 renal 67.8% | A498 renal 24.2% | CCRF-CEM leukemia 24.4% | MOLT-4 leukemia 14.1%

COC(=O)c1ccc2[nH]c(O)c(C(=Nc3ccc(N(C)C(=O)CN4CCN(C)CC4)cc3)c3cccc(OC)c3)c2c1
active: SK-MEL-2 melanoma -0.0955% | SN12C renal 9.77% | TK-10 renal 0.964% | ACHN renal 6.22% | CAKI-1 renal 2.55% | A498 renal -14.9% | CCRF-CEM leukemia 7.19% | MOLT-4 leukemia -7.42%
inactive: EKVX NSCLC 38.7% | UO-31 renal 20.2%

COCn1c(C(=O)OC)cc2oc(/C=C3/SC(=S)N(N)C3=O)cc21
inactive: SK-MEL-2 melanoma 96.9% | EKVX NSCLC 91.8% | SN12C renal 121% | UO-31 renal 95.7% | TK-10 renal 101% | ACHN renal 110% | CAKI-1 renal 87.3% | A498 renal 54% | CCRF-CEM leukemia 98.1% | MOLT-4 leukemia 68.6%

CCCC(=O)NNc1[nH]c(-c2cc(OC)c(OC)c(OC)c2)cc1C(=O)OCC
active: CCRF-CEM leukemia 9.44% | MOLT-4 leukemia 1.13%
inactive: SK-MEL-2 melanoma 103% | EKVX NSCLC 103% | SN12C renal 108% | UO-31 renal 88.7% | TK-10 renal 74.1% | ACHN renal 81% | CAKI-1 renal 73.1% | A498 renal 120%

Cc1ccc2c(O)c(O)cc(NC(C)CCCN)c2n1 (centres undefined)
active: MOLT-4 leukemia 7.64%
inactive: SK-MEL-2 melanoma 75% | EKVX NSCLC 78% | SN12C renal 32.2% | UO-31 renal 96.8% | TK-10 renal 104% | ACHN renal 108% | CAKI-1 renal 87.4% | A498 renal 81.3% | CCRF-CEM leukemia 39.9%

CC(=O)Nc1nc(C)c(C(=O)NNC(=O)Nc2ccccc2)s1
inactive: SK-MEL-2 melanoma 29.9% | EKVX NSCLC 153% | SN12C renal 92.3% | UO-31 renal 77.7% | TK-10 renal 159% | ACHN renal 93.3% | CAKI-1 renal 140% | A498 renal 90.7% | CCRF-CEM leukemia 79.8% | MOLT-4 leukemia 115%

O=S(=O)(O)c1ccc2c(c1)Sc1cc(S(=O)(=O)O)ccc1O2
inactive: SK-MEL-2 melanoma 107% | EKVX NSCLC 90.1% | SN12C renal 95.8% | UO-31 renal 97% | TK-10 renal 107% | ACHN renal 112% | CAKI-1 renal 105% | A498 renal 96.6% | CCRF-CEM leukemia 107% | MOLT-4 leukemia 115%

O=C1/C(=N\c2cc(=O)[nH]n2S(=O)(=O)c2ccccc2)Nc2ccccc21
inactive: SK-MEL-2 melanoma 102% | EKVX NSCLC 101% | SN12C renal 98.2% | UO-31 renal 70.8% | TK-10 renal 123% | ACHN renal 94.7% | CAKI-1 renal 84.8% | A498 renal 98.2% | CCRF-CEM leukemia 98.4% | MOLT-4 leukemia 102%

C/C=C(/C)C(=O)OC1C=C(CO)C(=O)C(OC(=O)C(C)(O)C(C)Cl)C1C(C)C (centres undefined)
active: SK-MEL-2 melanoma -23.5% | EKVX NSCLC -15% | SN12C renal -35.4% | UO-31 renal -96.5% | TK-10 renal -17.4% | ACHN renal -96.7% | CAKI-1 renal -44.5% | A498 renal -74.6% | CCRF-CEM leukemia 1.18% | MOLT-4 leukemia 0.566%

c1ccc(Nc2ccccn2)cc1
inactive: SK-MEL-2 melanoma 102% | EKVX NSCLC 108% | SN12C renal 94.6% | UO-31 renal 88% | TK-10 renal 95.5% | ACHN renal 106% | CAKI-1 renal 101% | A498 renal 122% | CCRF-CEM leukemia 85% | MOLT-4 leukemia 84%

CCC(CCCN1C(=O)c2ccccc2C1=O)Nc1cc(OC)cc2cccnc12 (centres undefined)
inactive: SK-MEL-2 melanoma 97.8% | EKVX NSCLC 97.2% | SN12C renal 99.3% | UO-31 renal 94.8% | TK-10 renal 136% | ACHN renal 103% | CAKI-1 renal 111% | A498 renal 84.3% | CCRF-CEM leukemia 84.5% | MOLT-4 leukemia 73.8%
